# Epigenetic derep: epigenetic control regulation, reporter derepression; Potency, µM (series often up to 53.9 µM), for inactives: top-dose GFP activation, hits mostly activators; 0.2% of 280,000 active; murine LDR cells, GFP reporter derepression, 30 h; also: potency is read from the fitted curve at half-maximal effect; % of control where 0% means no effect; nearly all actives have a fitted effect of over 60% in size
#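 Readout is the number of GFP-expressing murine LDR cells, counted by cytometry following washing. Cells were treated with compound for 30 h at 37 C; the stably integrated CMV-GFP locus is normally silent.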
# PTAP TSG101 blk: blocks PTAP/TSG101 interaction to inhibit HIV-1 budding | Fluorescence polarization, FITC-PTAP peptide / Tsg101 binding | AID 493005 | 340,000 tested, under 10 active | Potency, µM (titrated, usually from 115 µM), for the others: at the top dose activity change, negative = inhibition, hits mostly inhibitors; active = well fitted inhibition curve with a large enough effect in the main read-out, with a control signal flat, not every such curve was filed as active; inconclusive = small, poorly fitted or top-dose-only effect, or effect the other way, or a change in a side signal; inactive = no such curve, though single readings can be large or run the other way; also: potency is read from the fitted curve at half-maximal effect; % of control where 0% means no effect
# Target sequence (Q99816 whole entry, looked up): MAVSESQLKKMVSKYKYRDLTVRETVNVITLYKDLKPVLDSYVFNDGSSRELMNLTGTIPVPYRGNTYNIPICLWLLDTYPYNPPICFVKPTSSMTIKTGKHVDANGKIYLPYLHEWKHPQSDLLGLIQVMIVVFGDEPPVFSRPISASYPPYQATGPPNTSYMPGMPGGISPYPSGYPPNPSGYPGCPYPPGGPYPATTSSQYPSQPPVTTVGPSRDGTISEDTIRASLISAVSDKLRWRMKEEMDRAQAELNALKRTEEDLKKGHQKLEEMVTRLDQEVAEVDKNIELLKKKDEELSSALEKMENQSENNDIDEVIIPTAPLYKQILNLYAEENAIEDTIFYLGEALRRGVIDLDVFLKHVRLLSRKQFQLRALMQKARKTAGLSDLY
#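 Compounds were pin-transferred onto Tsg101 binding domain (10 uM final) in HEPES pH 7.5 buffer, then FITC-PTAP peptide was added at 50 nM final. After 20 min at RT, polarization reported peptide displacement across a qHTS concentration series.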
# CBFb-RUNX1 inh: CBF-beta/RUNX1 interaction disruption; Q01196+Q13951; AlphaScreen CBFb-His/RUNX1-biotin binding, biochemical; Potency, µM (titrated, usually from 59.8 µM), for the others: at the highest dose activity, negative = inhibition, hits mostly inhibitors; 230,000 tested, under 10 active; AID 1477; also: % of control where 0% means no effect
#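 Inhibition was taken as any reduction in AlphaScreen signal from the CBF-beta–RUNX1 pair (His and biotin tags, 30 nM each), measured after compound (15 min) and bead (90 min) incubations at room temperature.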
# Vif-APOBEC3F blk: blocks the Vif interaction with APOBEC3F; AID 602313; 0.2% of 390,000 active; Potency, µM (titrated, usually from 46.1 µM), for inactives: at the top dose activity, negative = active; HeLa A3F-eYFP + Vif (tagged APOBEC3F with the HIV-1 protein that degrades it), YFP fluorescence increase; also: potency is read from the fitted curve at half-maximal effect; % of control where 0% means no effect; nearly all actives have a fitted effect of over 65% in size
#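 Fluorescence increase (Ex 488/Em 500-530) after overnight compound treatment at 37 deg C flags inhibition of Vif-driven A3F-eYFP loss in stable HeLa A3F-eYFP/Vif cells seeded overnight beforehand.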
# MBNL1 CUG block: inhibitors of human MBNL1 binding to CUG repeat RNA | Q9NR56 | TR-FRET MBNL1-His/biotin-(CUG)12 binding, 665/545 ratio | Potency, µM (series often up to 57.5 µM), for the others: at the top dose activity change, negative = inhibition, usual class: inhibitors | 0.036% of 280,000 active | AID 2675; active = well fitted inhibition curve with a large enough effect in the signal ratio, with a control signal flat, not every such curve was filed as active; inconclusive = small, poorly fitted or top-dose-only effect, or effect the other way, or a change in a side signal; inactive = no such curve, though single readings can be large or run the other way; the % refers to the signal ratio; also: potency is read from the fitted curve at half-maximal effect; % is scaled to controls: 0 for no effect and ±100 for the full control effect
# Target sequence (Q9NR56 whole entry, looked up): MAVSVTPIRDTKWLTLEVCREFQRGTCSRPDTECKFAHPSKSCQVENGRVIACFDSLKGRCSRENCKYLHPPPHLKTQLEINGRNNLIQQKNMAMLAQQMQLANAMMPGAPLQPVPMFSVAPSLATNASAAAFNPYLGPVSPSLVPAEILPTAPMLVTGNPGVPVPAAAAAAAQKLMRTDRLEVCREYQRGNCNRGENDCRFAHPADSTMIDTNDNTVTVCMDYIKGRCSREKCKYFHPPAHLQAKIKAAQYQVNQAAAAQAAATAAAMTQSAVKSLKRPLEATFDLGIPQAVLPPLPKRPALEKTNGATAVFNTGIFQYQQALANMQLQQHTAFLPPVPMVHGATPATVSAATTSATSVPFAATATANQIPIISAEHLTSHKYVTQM
#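 His-tagged MBNL1 binding to biotinylated (CUG)12 RNA was measured by TR-FRET using terbium anti-His antibody (0.055 ng/ul final) and streptavidin-XL665 (5 nM final). Compounds were titrated 92 nM to 58 uM; 60 min at room temperature.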
# Vif-A3G inh: Vif-A3G binding inhibition; Q9HC16; HeLa A3G-eYFP + Vif (tagged APOBEC3G with the HIV-1 protein that degrades it), YFP fluorescence, overnight; Potency, µM (highest dose often 46.1 µM), inactives show at the highest dose activity, negative = active, usual class: inhibitors; 0.076% of 410,000 active; also: potency is read from the fitted curve at half-maximal effect; % is scaled to controls: 0 for no effect and ±100 for the full control effect; nearly all actives have a fitted effect of over 60% in size
#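 HeLa cells stably expressing Vif and C-terminally eYFP-tagged A3G, seeded overnight at 37 deg C, then exposed to compound by pintool overnight at 37 deg C. Rise in yellow fluorescence (Ex 488/Em 500-530, Acumen) marks blocked Vif-driven A3G degradation.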
# * marks the source's active call; other numbers are inactive results; ? = inconclusive; · = no result shown; [ ] = another dose, or the depositor's remark. A selection: hits, their analogues and other compounds. The true share with any hit is near 0.37%. Unless noted, calls follow the shape of the dose curve; as a rule, active = well fitted curve in the direction sought with a large enough effect; inconclusive = small, poorly fitted or top-dose-only effect, or another doubt; inactive = no such curve, though single readings can be large; an effect the other way counts as inactive or inconclusive.
SMILES,Epigenetic derep,PTAP TSG101 blk,CBFb-RUNX1 inh,Vif-APOBEC3F blk,MBNL1 CUG block,Vif-A3G inh
CCOc1ccccc1CNC(=O)Cc1ccc(NC(=O)N2CCCCc3ccccc32)cc1,0%,·,·,5%,·,1%
COc1ccc(NC(=O)c2cccc3ccccc23)cc1,·,1%,·,0%,3%,11µM*
Cc1ccc(-n2nc3c(N4CCCC(C(=O)NCc5ccccc5C)C4)nnc(C)c3c2C)cc1 (stereo not given),-2%,·,·,13µM*,·,-9%
CCOC(=O)C1=C(O)c2ccccc2C(=O)/C1=C\c1ccc(CC)cc1,?,0%,-13%,22µM*,?,?
CNC(=S)N/N=C(\C)c1ccc(Cl)s1,0%,-3%,-2%,7.9µM*,18%,1%
CC(C)OC(=O)c1c2c(n3ccccc13)C(=O)c1ccccc1C2=O,10µM*,?,-11%,?,6%,?
CCOC(=O)C1C(=O)C=C(/C=C/c2ccc(N(C)C)cc2)CC1c1ccccc1 (stereo not given),22µM*,?,12%,2.8µM*,2%,?
CS(=O)(=O)Nc1ccc(C2=NN(S(=O)(=O)c3ccccc3)C(c3cccs3)C2)cc1 (stereo not given),6%,5%,-8%,22µM*,2%,?
O=C(NCC1CCCO1)c1nn2c(C(F)(F)F)cc(-c3cc(Br)cs3)nc2c1Br (stereo not given),·,9%,·,10µM*,2%,-9%
S=C(Nc1cccc2ccccc12)NN1CCCCCC1,·,-1%,·,22µM*,·,0%
Cc1cc2nccc(C)c2cc1C,·,·,·,·,·,3%
CN1CCN(Cc2cc(COCc3ccccc3)c3cccnc3c2O)CC1,3.5µM*,-5%,?,?,?,-6%
CN(C)CCNc1ccc2nnn3c4ccc(O)cc4c(=O)c1c23,·,-2%,·,?,·,-11%
c1ccc2c(-c3nc4ccccc4[nH]3)cccc2c1,·,·,·,0%,·,6.3µM*
c1ccc(C2=NN(c3ccccc3)CC2)cc1,-5%,-9%,27%,13%,-3%,1%
CCOC(=O)N1CCN(c2cc(NCCC(=O)O)c3c4c(onc24)-c2ccccc2C3=O)CC1,0%,?,?,7.1µM*,?,?
CCOC(=O)CN1C=C(c2ccc3ccccc3n2)C(C[N+](=O)[O-])c2ccccc21 (stereo not given),3%,-18%,-4%,?,?,13µM*
CC(C)COc1ccc(C(=O)N/C(=C/c2cccc([N+](=O)[O-])c2)C(=O)O)cc1,0%,?,4%,-9%,?,10µM*
COCCNC(=O)C1CCCN(Cc2ccccc2)CC1 (stereo not given),·,·,·,·,·,-3%
CCN(CC)CCN(C(=O)/C=C/c1cccs1)c1nc2ccc(F)cc2s1,·,0%,·,-16%,-7%,0%
C[C@H](O/N=C1/[C@H]2O[C@@H]2[C@@H](O)[C@H]2[C@H]1CCn1c(=O)n(-c3ccccc3)c(=O)n12)c1cn([C@H](CO)Cc2ccccc2)nn1,1%[10.1 µM],·,-8%[13.1 µM],·,·,·
CCN1/C(=C/c2cccc[n+]2C)Sc2ccc(OC)cc21,·,-6%,·,25µM*,?,?
COc1ccc(C2CC(c3ccncc3)=NN2c2ccc(S(N)(=O)=O)cc2)cc1 (stereo not given),·,?,·,11µM*,·,?
C(=C\c1ccccn1)/c1ccccc1,·,·,·,·,·,2%
CCOc1ccc(S(=O)(=O)Nc2nc3ccccc3nc2-n2ccc(=NC(=O)c3cccs3)cc2)cc1,1%,?,-6%,-25%,·,3%
SMILES,Epigenetic derep,PTAP TSG101 blk,CBFb-RUNX1 inh,Vif-APOBEC3F blk,MBNL1 CUG block,Vif-A3G inh
CS(=O)(=O)N1N=C(c2cccs2)CC1c1ccccc1O (stereo not given),0%,3%,7%,?,22%,-12%
N#Cc1c(NC(=O)/C=C/C(=O)O)sc2c1CCN(Cc1ccccc1)C2,·,-7%,·,25µM*,20%,?
Cn1nc(-c2ccc(F)cc2)nc2c(=O)n(C)c(=O)nc1-2,·,·,·,·,·,-10%
COc1ccc(-n2c(/C=C/c3c(C)[nH]c4ccccc34)nc3ccccc3c2=O)cc1,10µM*,·,·,-10%,·,-8%
COc1cccc(NCc2nnc(SC(C(=O)N(C)C)c3ccccc3)n2C2CCCCC2)c1 (stereo not given),·,·,·,·,·,-2%
COc1ccnc(CSC(N)=Nc2ccccc2OC)c1,3.5µM*,-4%,1%,7%,-3%,4%
CCOC1=C/C(=C/c2c(N)n3nc(-c4ccccc4)sc3nc2=O)C=CC1=O,2%,7%,-11%,8.9µM*,5%,-16%
CN(C)S(=O)(=O)c1ccc(Cl)c(NC(=O)CSc2nc3c(cc2C#N)C(=O)CCC3)c1,25µM*,0%,-5%,-8%,1%,1%
Cc1ccc2c(c1)N(C)/C(=C/c1cccc[n+]1CCO)S2,·,0%,·,13µM*,?,?
Cc1c(/C=C/c2ccnc3ccccc23)ccc(N(C)C)c1C,·,·,·,·,·,-24%
CCNC(=S)N/N=C(\C)c1ccc(Cl)s1,16%,-4%,-27%,-1%,?,-3%
CCCCC(=O)NC(c1ccc(OC)cc1)c1ccc2cccnc2c1O (stereo not given),·,·,·,?,·,-18%
CCOC(=O)c1c(C)[nH]c(C(=O)OC(C(=O)N(C)C)c2ccccc2)c1C (stereo not given),·,·,·,·,·,-7%
CC(NC(=O)/C(C#N)=C/c1ccc([N+](=O)[O-])o1)c1ccccc1 (stereo not given),·,-1%,·,11µM*,21%,22µM*
N#C/C(=C\c1ccccc1[N+](=O)[O-])C(=O)NCc1ccccc1,1%,0%,-8%,13µM*,?,-6%
Brc1cccc[n+]1CCCCCC[n+]1ccccc1Br,·,·,·,·,·,4%
O=C(Nc1nnc(-c2ccc3c(c2)CCCC3)o1)c1ccc(Cl)cc1Cl,-1%,1%,-7%,-30%,-8%,1%
C[C@H](NC(=O)OC(C)(C)C)C(=O)c1ccco1,·,·,·,·,·,1%
COc1ccc(C2=CC(c3ccc(N(C)C)cc3)n3nnnc3N2)cc1 (stereo not given),2%,·,·,11µM*,·,?
CN(CCC#N)c1ccc(/C=C(\C#N)c2ccccn2)cc1,0%,-2%,12%,-3%,·,-1%
Cc1ccc(-c2ccc(/C=N/NC(N)=S)o2)cc1,?,-5%,-7%,5.6µM*,?,-19%
O=C(N=c1ccn(-c2nc3ccccc3nc2NS(=O)(=O)c2ccccc2)cc1)c1ccccc1Cl,·,-8%,·,7.1µM*,?,0%
O=S(=O)(c1ccccc1Cl)N1CCN(c2nc(-c3ccccc3)nc3ccccc23)CC1,·,·,·,·,·,-5%
COc1cc2c(NC3CCN(C(C)C)CC3)nc(N3CCCN(C)CC3)nc2cc1OCCOCCN1CCCC1,·,·,·,·,·,1%
CC[n+]1c(/C=C/c2c[nH]c3ccccc23)ccc2cc(C)ccc21,4.5µM*,?,-15%,-124%,·,?
C=CCN1CC[C@@H](O)C(=C)S1(=O)=O,·,·,·,·,·,-1%
CCCCN1C(=O)c2cccc3cc(O)cc(c23)C1=O,·,-3%,·,1.3µM*,·,-12%
Cc1ccc(S(=O)(=O)Nc2nc3ccccc3nc2N2CCN(c3ccccc3F)CC2)cc1,1%,-3%,-10%,-13%,9%,-1%
CC(=O)NC1=C(C#N)CCC1,·,·,·,·,·,3%

# Source: PubChem BioAssay (National Center for Advancing Translational Sciences (NCATS))
